# nsP2pro primary – CHIKV nsP2 protease inhibition, primary qHTS; Q8JUX6; AID 1964107; 31,000 tested, 1.1% active; FRET peptide cleavage, nsP2pro, fluorescence 1 h; Potency, µM (top dose mostly 24.9 µM), inactives show top-dose activity change, negative = inhibition, usual class: inhibitors; calls by dose curve; also: nearly all actives have a fitted effect of over 60% in size
#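 Purified recombinant nsP2pro (150 nM final) in 10 mM Tris-HCl pH 8.0 with 0.01% Tween 20 was preincubated 15 min at room temperature with compound (7 concentrations, up to 25 uM). FRET peptide 2 substrate (2.5 uM final) was then added; fluorescence was read after 1 h.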
# Active calls of the source: *; i = inactive; ! = a repeat was not active; [ ] = dose if it differs, or a comment. Only a selection was taken, and hits are over-represented in it overall. % is scaled to controls: 0 for no effect and ±100 for the full control effect; potency is read from the fitted curve at half-maximal effect.
SMILES,nsP2pro primary
C=C1C(=O)O[C@@H]2[C@H]3O[C@]3(C)CC/C=C(\C)CC[C@@H]12,-5%
COc1ccc(CN(C(=O)COc2ccccc2OC)C2CCS(=O)(=O)C2)cc1 (centres undefined),-19%
CN1CCN(C2=Nc3ccccc3Nc3ccc(Cl)cc32)CC1,2%
NCc1ccccc1CC(=O)N[C@@H]1C(=O)N2C(C(=O)O)=C(CSc3nnnn3CC(=O)O)CS[C@H]12,12µM*
CC(NCc1cn(CCC(N)=O)c2ccccc12)c1ccccc1-n1cccn1 (centres undefined),-18%
CON(C)Cc1ccc(O)c2c1C[C@H]1C[C@H]3[C@H](N(C)C)C(=O)C(C(N)=O)=C(O)[C@@]3(O)C(=O)C1=C2O,2%
CCN1CCOC(=O)C1CC(=O)Nc1ccccc1C(F)(F)F (centres undefined),11µM*
O=C1c2ccccc2NC(c2ccc(-c3ccc(Br)cc3)o2)N1O (centres undefined),13µM*
CC(=O)Nc1sc2c(c1-c1ccc(C#N)cc1)CCNC2,-9%
CCCN1CC2ON=C(C(=O)O)C2C1 (centres undefined),13µM*
C[C@H]1O[C@@H](O[C@H]2CC[C@@]3(C)C(CC[C@]4(C)[C@@H]3C=CC3=C5CC(C)(C)CC[C@]5(CO)[C@H](O)C[C@@]34C)[C@]2(C)CO)[C@H](O)[C@@H](O[C@@H]2O[C@H](CO)[C@@H](O)[C@H](O)[C@@H]2O)[C@H]1O (some centres undefined),0%
Fc1ccc(-c2ccc(CNCCSc3nnnn3-c3ccccc3)o2)cc1,13µM*
Cc1cccc(C(=O)N2C[C@H]3OC(=O)N(CCCN4CCOCC4)[C@H]3C2)c1,2%
COc1cccc(C(=O)Nc2ccc3nc(N4CCC(C)CC4)cc(C)c3c2)c1,8%
Cc1nn2c(c1-c1ccccc1[S+](C)(=O)[O-])N(CCCc1ccccc1)CCC2,-8%[39.2 µM]
COc1ccc(-c2cc(C(=O)N3CCOC(c4ccc(F)cc4)C3)[nH]n2)cc1 (centres undefined),i
Cc1ccc(-c2ccc(CNc3nc(-c4ccccc4C(C)C)nc4ccccc34)cc2)cn1,3%
C/C(=C(\CCO)SS/C(CCO)=C(\C)N(C=O)Cc1cnc(C)nc1N)N(C=O)Cc1cnc(C)nc1N,11µM*
N#Cc1ccccc1Nc1ncc(-c2cccc3ccccc23)o1,-61%
O=C(Nc1ccc2ccccc2c1)Nc1cccc(-c2ccncc2)n1,-2%
O=S(=O)(c1ccc(O)c2ncccc12)N1CCCCC1,i
COc1ccc2nc(S(=O)Cc3ncc(C)c(OC)c3C)[nH]c2c1 (centres undefined),10µM*!
C=C(C)C(=O)O[C@H]1[C@H]2C(=C)C(=O)O[C@@H]2/C=C(\CO)CC/C=C(/C=O)[C@@H]1O,-12%
CCn1c(CO)nnc1C1CC(NC(=O)Cn2ncc3ccccc32)C1 (centres undefined),4%
Cc1cc(-c2nnc3n2CCCCC3)c(C)n1-c1ccc(Cl)c(Cl)c1,-2%
SMILES,nsP2pro primary
Cc1ccc(NC(=O)CN2C(=O)N/C(=C\c3cccn3-c3ccc(C(=O)NS(C)(=O)=O)cc3)C2=O)cc1,i
Cc1ccccc1Sc1ccc(/C=C2\SC(=S)NC2=O)cc1[N+](=O)[O-],83%
CNC(=O)[C@H]1C[C@]2(CCCCNC2=O)N(C(=O)c2cccc(C#N)c2)[C@H]1c1ccco1,-4%
COc1cccc(CNc2ccc(S(=O)(=O)Nc3ccc(N4CCNCC4)cc3)cc2)c1O,5%
CC1(C)CCCC2(C)c3c4c(c(=O)oc(=O)c3=CCC12)=CCC1C(C)(C)CCCC41C (centres undefined),4%[10 µM]
O=c1c(-c2ccc(O)cc2)coc2cc(O[C@@H]3O[C@H](CO)[C@@H](O)[C@H](O)[C@H]3O)ccc12,-12%
CC(C)c1noc([C@@H]2C[C@@H](O)CN2Cc2cc3ccccc3o2)n1,-3%[39.2 µM]
Cc1ccnc(NC(=S)N2CCN(c3ncc(C(F)(F)F)cc3Cl)CC2)c1,-3%
CC[N+]1(C)C2CC(OC(=O)[C@H](CO)c3ccccc3)CC1[C@@H]1O[C@H]21 (some centres undefined),7%
O=C(/C=C/c1ccc(O)c(O)c1)O[C@@H]1CC(O)(C(=O)O)C[C@@H](OC(=O)/C=C/c2ccc(O)c(O)c2)C1O (some centres undefined),36%
Cc1cc(C)nc(NC(=S)N2CCN(c3ccc(F)cc3F)CC2)c1,-10%
c1ccc(-c2nc(NCc3ccc(-c4cccnc4)cc3)c3ccccc3n2)cc1,1%
CCOC(=O)c1c(Nc2ccccc2)nnc(-c2ccccc2)c1-c1ccccc1,-16%
Cc1cnc(-c2ccccc2C(C)C)nc1NCc1ccc(-c2ccc(F)nc2)cc1,i
Cc1cc(-c2ccc(N=Nc3ccc4c(S(=O)(=O)O)cc(S(=O)(=O)O)c(N)c4c3O)c(C)c2)ccc1N=Nc1ccc2c(S(=O)(=O)O)cc(S(=O)(=O)O)c(N)c2c1O,12µM*
CCN(CC)C(=O)N[C@@H]1C=C2c3cccc4[nH]cc(c34)C[C@@H]2N(C)C1,12µM*
C[C@](C#N)(COc1cc(C#N)ccc1C(F)(F)F)NC(=O)c1ccc(SC(F)(F)F)cc1,3%
